Compounds without any hit were thinned out: in the full panel of roughly 83,000, 20% have a hit.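 For each line, cells grew in 96-well plates with the test compound present at a single concentration for 48 hours.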 Values without a mark were called inactive. Activity calls are given as the source filed them. The calls were made as follows: active = growth percent below 10; inactive = the rest.

Some test systems named below: T-47D breast; BT-549 breast; MDA-MB-435 melanoma; SW-620 colon; MCF7 breast; HCT-116 colon; HCC-2998 colon; KM12 colon.
Test in all cases: NCI-60 one-dose screen, 48 h (100 = growth as untreated, 0 = no growth, -100 = all killed)
What all share (details): 10 µM unless noted

Turning to `COP(=O)(OC)/C(=N\NS(=O)(=O)c1ccc(C)cc1)c1ccccc1`, the growth with T-47D breast is 94.7%; in the test on BT-549 breast, 125%; in the test with MDA-MB-435 melanoma, 106%; in the test with SW-620 colon, 105%; with MCF7 breast it was 88.6%; in the test on HCT-116 colon, 103%. Besides, the growth is 102% in the test on HCC-2998 colon and 103% in the test on KM12 colon.

As for `COc1ccc(Nc2[nH]n3c(=O)cc(C)nc3c2C(N)=O)c(OC)c1`, the growth in the test on T-47D breast was 79.8%; with BT-549 breast, 95.3%; with MDA-MB-435 melanoma, 114%; in the test with SW-620 colon, 93.3%; with MCF7 breast it was 92.7%; with HCT-116 colon, 97.8%. Besides, the figures for the growth in the test on HCC-2998 colon and with KM12 colon were 108% and 101%, respectively.

On to `CCOC(=O)c1ccc2c(c1)nc(-c1ccc(OCc3ccccc3)c(OC)c1)n2-c1cc(C(C)(C)C)[nH]n1`, for which the growth in the test with T-47D breast is 65.5%; with BT-549 breast, 98.6%; in the test with MDA-MB-435 melanoma, 85%; in the test with SW-620 colon it was 98%; with MCF7 breast it was 63.1%; with HCT-116 colon it was 62.8%. Moreover, the growth in the test on HCC-2998 colon was 91%; in the test on KM12 colon, 69.3%.

As for `O=C(Nc1cccc(-n2cc(-c3ccncc3)c(-c3ccc(Cl)c(O)c3)n2)c1)c1ccc(N2CCOCC2)c(C(F)(F)F)c1`, the growth with T-47D breast was 69.4%; with BT-549 breast it was 63.6%; in the test on MDA-MB-435 melanoma, 35.2%; in the test on SW-620 colon it was 6.29% (active); in the test with MCF7 breast it was 60.6%; in the test with HCT-116 colon, 29.7%. Also, the values for the growth in the test on HCC-2998 colon and in the test on KM12 colon were 56.4% and 30.6%, respectively.

Consider `CO[C@H]1NC(=O)N(S(=O)(=O)c2ccc(Cl)cc2)[C@@H]1OC`, for which the growth in the test on T-47D breast was 105%; with BT-549 breast it was 108%; with MDA-MB-435 melanoma it was 97.3%; in the test with SW-620 colon it was 108%; with MCF7 breast it was 99.4%; with HCT-116 colon, 110%. Moreover, the growth in the test with HCC-2998 colon was 110%; in the test with KM12 colon, 103%.

On to `C=C1CCC2C3(C)COC(c4ccc(N(C)C)cc4)OC3CCC2(C)C1C/C=C1/C(=O)OCC1O` (configuration not stated), for which the growth in the test with T-47D breast is 52.1%; in the test on BT-549 breast, 46.4%; in the test with MDA-MB-435 melanoma, 7.31% (active); in the test with SW-620 colon, 26%; in the test with MCF7 breast it was 29.5%; in the test with HCT-116 colon, 21.6%. The growth in the test on HCC-2998 colon is 112%; in the test with KM12 colon it was 54.6%.

With `Nc1cc2c(cc1C(=O)c1cccc(F)c1)OCCO2`, the growth with T-47D breast is 93.6%; in the test with BT-549 breast, 84.5%; in the test on MDA-MB-435 melanoma, 92.1%; in the test on SW-620 colon, 105%; in the test on MCF7 breast, 99.2%; in the test with HCT-116 colon, 100%. Also, the growth in the test with HCC-2998 colon was 95.4%; in the test on KM12 colon, 100%.

`Nc1cccc(-c2nc3sccn3c2-c2ccnc(NCCCNS(=O)(=O)c3cccc4ccccc34)n2)c1`: the growth with T-47D breast is -2.4% (active); with BT-549 breast, 7.66% (active); in the test on MDA-MB-435 melanoma it was 23.2%; in the test with SW-620 colon, 68.2%; in the test with MCF7 breast, 25.2%; in the test on HCT-116 colon, 36.1%. Besides, the growth with HCC-2998 colon is 60.7%; with KM12 colon, 23.6%.

Regarding `CCOC(=O)c1ccc(NC(=O)N2CC(C)OC(C)C2)cc1` (configuration not stated), the growth in the test on T-47D breast is 94.4%; in the test with BT-549 breast it was 97.8%; in the test with MDA-MB-435 melanoma, 105%; in the test with SW-620 colon, 106%; in the test on MCF7 breast, 96.4%; in the test with HCT-116 colon it was 102%. Also, the growth with HCC-2998 colon was 105%; in the test on KM12 colon it was 108%.

Turning to `O=c1[nH]c(NCc2ccccc2)nc2nc(Nc3ccc(NC(=S)Nc4ccccc4)cc3)nc(-c3ccc(O)cc3O)c12`, the growth in the test on T-47D breast was 84%; in the test with BT-549 breast, 155%; in the test on MDA-MB-435 melanoma it was 105%; in the test with SW-620 colon it was 95.6%; in the test on MCF7 breast it was 96.7%; with HCT-116 colon it was 99.2%. The figures for the growth with HCC-2998 colon and in the test with KM12 colon were 113% and 96.3%, respectively.

Take `C=C[C@@H]1C[C@@H]2Cc3c(C)cc(C)cc3N1O2`: the growth with T-47D breast is 115%; with BT-549 breast, 112%; in the test on MDA-MB-435 melanoma, 101%; in the test with SW-620 colon, 102%; in the test on MCF7 breast it was 97.6%; with HCT-116 colon it was 104%. Also, the growth in the test on HCC-2998 colon was 103%; in the test on KM12 colon it was 104%.

As to `CC(C)C1=CC2=C(C=O)C[C@@H]3[C@](C)(CCC[C@@]3(C)C(=O)OCC#CCN3CCCC3)[C@H]2CC1`, the growth with T-47D breast was 54.7%; with BT-549 breast it was 63.9%; in the test with MDA-MB-435 melanoma, 92.8%; in the test on SW-620 colon, 88%; with MCF7 breast, 85.7%; with HCT-116 colon it was 50.3%. Besides, the growth is 93.9% with HCC-2998 colon and 75.1% in the test on KM12 colon.

Take `N=C(N)c1ccc(-c2cc(Cl)cc(Cl)c2)cn1`: the growth in the test on T-47D breast is 83.7%; with BT-549 breast it was 94.5%; with MDA-MB-435 melanoma, 56.7%; in the test with SW-620 colon it was 82.6%; in the test on MCF7 breast it was 75.9%; with HCT-116 colon, 92%. For the same molecule, the growth in the test with HCC-2998 colon is 67.5%; in the test on KM12 colon, 89.8%.

In the case of `Fc1ccc(Nc2ncnc3ccc(-c4cnc5[nH]ccc5c4)cc23)cc1Cl`, the growth in the test on T-47D breast was -35.3% (active); in the test on BT-549 breast it was 20.3%; in the test with MDA-MB-435 melanoma, 51.8%; in the test on SW-620 colon it was 4.35% (active); in the test with MCF7 breast, 9.34% (active); in the test on HCT-116 colon, -36.3% (active). Besides, the values for the growth in the test on HCC-2998 colon and in the test on KM12 colon were 34% and 23.3%, respectively.

The values are drawn from PubChem BioAssay (NCI).
